Assay results published in the supplement of paper PMC6555819.

The sequences below were run on RARb homodimer (NR concentration 270 nM) (assay: PBM binding z-score (relative to random genomic background probes); higher = stronger binding; sequences stand for … in GC…GCGATTGACAGCGTAGAATGAAGG).
Summary of the method: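 Probes were double-stranded and carried 34-nt variable regions with direct-repeat seeds, single-nucleotide variants, half-site ablations and random human genomic background sequences, printed on custom Agilent 4×180K protein-binding microarrays. Arrays were incubated 1 h with ligand-free nuclear receptor dimers in PBS pH 7.4, 2% milk, 0.02% Triton X-100, 1 mM DTT, 0.2 mg/mL BSA and 0.4 mg/ml salmon testes DNA. Antibodies against each partner (one per run) detected binding, and scanned fluorescence was regression-normalized. Binding z-scores use the random background probes as reference.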

Row | Sequence | PBM binding z-score
1 | CCGAGTAGGTTATGGGGCATTAAGGCAACGGTGA | 1.08
2 | CCAGACAGGTGAGTAGGTAACTCAGCCTCGATTA | 0.326
3 | CCTATTTGGTCAAGGTCACACACGCTATAGGTAC | 4.51
4 | TCTATTAGTTGATTACGGCAACCGAAACAGCGGA | -0.0417
5 | ATATGTACGTTACATCCGGGTCATTCAGGCTATG | 2.41
6 | CCTTACGGGTCACTCCAGGTTATAGTATCGGAGT | 3.16
7 | TCTTGTAGATCAAGCAGGTTTAGAAAGCCTGAGT | -0.518
8 | CGTCCAAGTTCAATGCTAGGTCAGTGAAAGCATT | 3.86
9 | AGAACGAGGGCAATGAGTTGAGAGCACGGGTGGC | 1.1
10 | CGTCCAAGGTCAAGGTCAGAGAAAGAGACTCGAA | 4.83
11 | ATCGAAAGGTCGTGAGGTGAGTATGCAGAAAGGC | 3.26
12 | TCGAGTAGGTTACCAATGGGGCATTCTGCTTTCT | 0.45
13 | CCTTTCGGGTCACGAGGTTATAGCACGACGAGCG | 4.31
14 | ACAGACAGGTGAGTGAAGGAAACTCAGCTGGACG | -0.566
15 | CTACCCAGGTGAACAAGGTCGTTGATTACTATTC | 1.57
16 | CCTAGTTGGTCAAGGTCACACTCGCTATAGGTAC | 4.05
17 | CAAACTAGGTCAAGGTCAAACTCGGTTTGTGCCA | 5.07
18 | ACTAGCAGGCCAAGATTGGGTCACTCAAACAAAG | 1.97
19 | CCTACTGGGCCAAGGTCCTTGATCAGTCAAAGCA | 0.00283
20 | GCGACTGGGGCAATGCAGGTTACCATAAGGTTGG | 1.14

Row | Sequence | PBM binding z-score
21 | TCTTGTAGATCAAAAGAGGTTAAGAAAGTGCGCT | 0.976
22 | CCAGACAGGTGAAAGGTAAATCAGTCTGGTACGC | 0.653
23 | TCTAGCAGGCCAGAGGTTCACTCAAGAGGTACGG | 0.483
24 | TCTTGTAAATCAGCAGGTTAAGAAAGCTGGCCAA | -0.0241
25 | TCTAGCAGGCCAGAGAGTCACTCAAGAGGTACGG | -0.56
26 | CCTACTGGGCCGCGAAAGGTCATTGATTCAGTGA | 4.47
27 | CAAACTAGGTCAAGAGGTCAATGTCCGCTTCCCG | 5.98
28 | AGAACGAGGGGAATGAGTTGATAGCACGGGTGGC | 0.0648
29 | CTACCAAGGTGAACAAGGTCCTTGATTACTATTC | 1.02
30 | CCTACTGGGCCATCACGTCATTGATATCAACGTT | 0.0558
31 | TCTCGGAGGACACGAAAGGTCAGAGCGCGACATC | 4.91
32 | ATATGTAGGTTAAGGGTCATTCAGGTTGGTTCGC | 4.16
33 | TCTCGGAGGACACGAAAGGTCAGCGCTCGACATC | 4.96
34 | CGAACTCGGTCAGAACAGGACAGTGAAGGATGAT | 1.03
35 | GCGACTGGGACAAAGCAGGTTACCATAAGGTTGG | 0.587
36 | ATCGAAAGGTCGACGAGGTGAGTACACACCGTTT | 3.26
37 | TCGAGTAGGTTAGTCGGGGCCTTCAGCCAACATA | -0.149
38 | CCTACTGGGCCAAAGGTCGTTGATTCCAATGCTC | 2.03
39 | ATCTCTAGGTAACAAGCTCAGTGAAAGAGAGGAC | 0.444
40 | TCTTGTAGATCAACAGAGGTTAAGAAAGTGCGCT | 1.45
